Results filed as inconclusive are left out. Active and inactive are the calls of the source. The call rests on the fitted dose curve; in most records, active means well fitted curve in the direction sought with a large enough effect; inconclusive means small, poorly fitted or top-dose-only effect, or another doubt; inactive means no such curve, though single readings can be large; an effect the other way counts as inactive or inconclusive.
What was measured:
[1] = Cell Viability - H-4-II-E (AID 543);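 further: cells exposed to compound for 40 hours; on the % scale 0 is the no-effect control and ±100 the full control effect; nearly all actives have a fitted effect of over 35% in size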
Summary of the method: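 Here, cytotoxicity is measured in the rat hepatoma line H-4-II-E as loss of intracellular ATP after 40 hr compound treatment, detected by luciferase luminescence.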

[2] = Cell Viability - SH-SY5Y (AID 544); conditions: SH-SY5Y neuroblastoma cell viability; viability change, negative = cytotoxic: at 92.2 µM (top of the series);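 further: cells exposed to compound for 40 hours; nearly all actives have a fitted effect of over 55% in size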
Summary of the method: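 Cytotoxicity is scored as a concentration-dependent fall in intracellular ATP in human SH-SY5Y cells treated 40 hr in complete culture medium. Potency is expressed as AC50 from a Hill equation fit.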

[3] = Cell Viability - Renal Proximal Tubule (AID 545);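 further: cells exposed to compound for 40 hours; nearly all actives have a fitted effect of over 40% in size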
Summary of the method: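 Primary rat renal proximal tubule cells (1000/well) were treated with compounds for 40 hr at 37 °C in complete medium. Intracellular ATP was measured by CellTiter-Glo luminescence, and AC50 values came from Hill-equation fits of concentration-response data.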

[4] = Cell Viability - Mesenchymal (AID 546);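 further: cells exposed to compound for 40 hours before reading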
Summary of the method: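 Normal human renal glomerulus-derived kidney mesenchymal cells, 1000 per well in complete medium, were treated with compounds for 40 hr at 37 °C. Viability was read as intracellular ATP by CellTiter-Glo luminescence; AC50 values came from Hill-equation fits of qHTS concentration-response data.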

[5] = Cellular Toxicity (caspase-3) HepG2 (AID 654);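 further: cells exposed to compound for 16 hours before reading; 0% = DMSO alone and 100% = caspase signal from 100 µM tamoxifen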
Summary of the method: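 qHTS, HepG2, 1500 cells/well, complete medium; cpd 16 h 37 °C; Caspase-Glo 3/7, 20 min RT; lum. Norm: DMSO vs 100 uM tamoxifen; AC50 Hill fit.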

[6] = Cellular Toxicity (caspase-3) Jurkat (AID 655); conditions: Jurkat caspase-3 activation, luminescence; caspase-3 activation: at 92.2 µM (top of the series), DMSO = 0%, tamoxifen = 100%;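 further: cells exposed to compound for 16 h at 37 °C before reading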
Summary of the method: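 Jurkat cells (5000/well) in complete medium were treated with compounds for 16 hr at 37 °C, then Caspase-Glo 3/7 luminescence was read after 20 min at room temperature. Data normalized to DMSO (basal) and 100 uM tamoxifen (100%); AC50 from Hill fit.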

[7] = Cellular Toxicity (caspase-3) HUV-EC-C (AID 656)
Summary of the method: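 HUV-EC-C endothelial cells, 1000/well, were pre-incubated 5 hr at 37°C, then exposed to compounds for 16 hr at 37°C. Caspase-Glo 3/7 luminescence was read after 20 min at room temperature. AC50 came from Hill fits, normalized to DMSO and 100 uM tamoxifen.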

[8] = Cellular Toxicity (caspase-3) SHSY5Y (AID 657)
Summary of the method: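 SH-SY5Y human neuroblastoma cells (1500/well) were treated with compounds for 16 h at 37 °C, then Caspase-Glo 3/7 luminescence was read after 1 h at room temperature. Data normalized to DMSO and 10 uM staurosporine; AC50 from Hill fits.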

[9] = Cellular Toxicity (caspase-3) MRC-5 (AID 659);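 further: 0% = DMSO basal and 100% = 10 µM staurosporine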
Summary of the method: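 Luminescence from caspase-cleaved aminoluciferin substrate (Caspase-Glo 3/7, 1 hr RT) reports caspase 3/7 activity in MRC-5 lung fibroblasts after 16 hr compound exposure. Normalized to DMSO basal and 10 uM staurosporine as 100%; AC50 from Hill fits.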

[10] = Cellular Toxicity (caspase-3) Mesangial (AID 660); conditions: mesangial cells, normalized: DMSO 0%, 100 µM tamoxifen 100%; at 91.7 µM (top of the series);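 further: combined caspase 3 and 7 activity read by Caspase-Glo luminescence; cells exposed to compound for 16 h before the caspase read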
Summary of the method: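 Concentration-response qHTS: compound-induced rise in caspase 3/7 luminescence in human mesangial cells after 16 h, normalized to DMSO and 100 uM tamoxifen controls.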

[11] = Cellular Toxicity (caspase-3) SK-N-SH (AID 661);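 further: 0% = DMSO basal and 100% = 10 µM staurosporine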
Summary of the method: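 Caspase 3/7 activation is measured as a luminescence increase from aminoluciferin released by substrate cleavage in SK-N-SH cells after 16 hr compound treatment; values are AC50 from concentration-response curves.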

[12] = Cellular Toxicity (caspase-3) H-4-II-E (AID 663); conditions: H-4-II-E rat hepatoma, scaled: DMSO 0%, 100 µM tamoxifen 100%; at 92.2 µM (top of the series);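 further: cells exposed to compound for 16 hr before readout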
Summary of the method: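 Luminescence from caspase-cleaved aminoluciferin substrate, read 20 min after reagent addition, reports caspase 3/7 activation in rat H-4-II-E cells after 16 hr compound exposure. Normalized to DMSO (basal) and 100 uM tamoxifen (100%); AC50 from Hill fits.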

[13] = Cellular Toxicity (caspase-3) Hek293 (AID 664); conditions: HEK293 caspase-3 activation, DMSO = 0%, 100 µM tamoxifen = 100%; at 92.2 µM (top of the series);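 further: cells exposed to compound for 16 h at 37 °C before readout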
Summary of the method: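 Activation of caspase-3/7 is measured as increased luminescence from cleaved peptide-aminoluciferin substrate in HEK293 cells treated 16 hours at 37 °C. AC50 values come from Hill-equation fits of concentration-response data.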

[14] = Cellular Toxicity (caspase-3) N2a (AID 665);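 further: compound exposure lasted 16 h at 37 °C before readout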
Summary of the method: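 Plated mouse neuroblastoma N2a cells received titrated compounds for 16 h in complete medium. Caspase activity was then detected with a peptide-aminoluciferin luminescent reagent.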

[15] = Cellular Toxicity (caspase-3) NIH 3T3 (AID 666);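 further: 0% = DMSO basal and 100% = 100 µM tamoxifen stimulation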
Summary of the method: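 Concentration-response qHTS in NIH 3T3 mouse fibroblasts scores caspase-3/7 activation as rising luminescence after 16 hr compound exposure. Signals are scaled between DMSO-only and 100 uM tamoxifen.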

[16] = Cellular Toxicity (caspase-3) Renal Proximal Tubule (AID 667); conditions: Potency: caspase-3 activation;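 further: cells exposed to compound for 16 hours at 37 °C before detection; 0% = DMSO basal and 100% = 10 µM staurosporine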
Summary of the method: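 Primary rat proximal tubule cells, 1000/well, 5 h plating at 37 °C, then compound 16 h at 37 °C. Caspase-Glo 3/7 reagent, 1 h RT, luminescence. Normalized to DMSO (basal) and 10 uM staurosporine (100%); Hill-fit AC50.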

[17] = target: Cytochrome P450 3A4 (Homo sapiens) (UniProt P08684); assay: qHTS Assay for Inhibitors and Substrates of Cytochrome P450 3A4 (AID 884); further: on the % scale 0 is the no-effect control and ±100 the full control effect; nearly all actives have a fitted effect of over 50% in size
Summary of the method: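 20 nM human CYP3A4 with 25 uM Luciferin-PPXE (at KM) in 200 mM KPO4, preincubated 10 min with compound; NADPH regeneration started a 60 min RT reaction. Luciferin detected by luminescence, normalized to 57 uM ketoconazole as full inhibition.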

[18] = Cell Viability - LYMP2-001 (AID 921);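 further: 0% = DMSO only and full inhibition = tetraoctylammonium bromide control wells; nearly all actives have a fitted effect of over 70% in size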
Summary of the method: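 Human lymphoblastoid cells (Coriell), 2500 per well, were preincubated 5 hr at 37 C, then exposed to compounds in complete medium for 24 hr at 37 C. Cellular ATP was read by CellTiter-Glo luminescence; AC50 from Hill fits of concentration-response data.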

[19] = Cellular Toxicity (caspase-3) BJ (AID 658);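 further: 0% = DMSO basal and 100% = 10 µM staurosporine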
Summary of the method: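 Luminescent aminoluciferin-substrate cleavage reports caspase 3/7 activity in normal human BJ fibroblasts after 16 hr compound exposure at 37 °C. Normalized to DMSO (basal) and 10 uM staurosporine (100%); AC50 from Hill fit of concentration-response.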

[20] = target: Cytochrome P450 3A4 (Homo sapiens) (UniProt P08684); assay: qHTS Assay for Activators of Cytochrome P450 3A4 (AID 885); further: nearly all actives have a fitted effect of over 65% in size
Summary of the method: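 Quantitative HTS format: compounds preincubated with 20nM human CYP3A4 and Luciferin-PPXE substrate at KM, reaction started by NADPH regeneration, stopped after 60 min, luciferase luminescence read 20 min later.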

Sequence of Cytochrome P450 3A4 (Homo sapiens) (P08684 whole entry, looked up): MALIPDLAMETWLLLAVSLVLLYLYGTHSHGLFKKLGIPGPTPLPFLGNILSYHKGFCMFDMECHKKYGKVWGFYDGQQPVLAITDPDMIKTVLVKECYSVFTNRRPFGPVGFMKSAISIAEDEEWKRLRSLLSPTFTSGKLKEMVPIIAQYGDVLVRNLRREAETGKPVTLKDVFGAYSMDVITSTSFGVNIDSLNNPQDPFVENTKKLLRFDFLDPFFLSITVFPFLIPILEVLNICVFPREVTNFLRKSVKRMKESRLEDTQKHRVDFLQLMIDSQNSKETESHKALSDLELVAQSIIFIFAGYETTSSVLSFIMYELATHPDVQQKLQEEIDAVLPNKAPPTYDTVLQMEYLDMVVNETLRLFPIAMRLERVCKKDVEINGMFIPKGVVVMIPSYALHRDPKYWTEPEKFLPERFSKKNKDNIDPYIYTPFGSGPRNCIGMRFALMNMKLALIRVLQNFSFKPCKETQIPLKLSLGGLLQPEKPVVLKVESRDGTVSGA

C=Cc1ccccn1
inactive: Potency [1] | Potency [2] | Potency [3] | Potency [4] | Potency [5] | caspase-3 activation [6] 0.756% | outcome [7] | outcome [8] | outcome [9] | caspase-3 activation [10] 2.96% | outcome [11] | caspase-3 activation [12] 1.92% | caspase-3 activation [13] 3.43% | outcome [14] | outcome [15] | Potency [16] | Potency [17] | Potency [18]

COc1ccccc1[N+](=O)[O-]
inactive: Potency [1] | Potency [2] | Potency [3] | Potency [4] | Potency [5] | caspase-3 activation [6] 10.8% | outcome [7] | outcome [8] | outcome [9] | caspase-3 activation [10] -1.05% | outcome [11] | caspase-3 activation [12] 0.0394% | caspase-3 activation [13] -0.651% | outcome [14] | outcome [15] | Potency [16] | Potency [18]

CCN(CC)c1cccc(O)c1
inactive: Potency [1] | Potency [2] | Potency [3] | Potency [4] | Potency [5] | caspase-3 activation [6] 0.712% | outcome [7] | outcome [8] | outcome [19] | caspase-3 activation [10] -0.898% | outcome [11] | caspase-3 activation [12] 2.1% | caspase-3 activation [13] 0.00739% | outcome [14] | outcome [15] | Potency [16] | outcome [20] | Potency [18]

CC(C)CO
inactive: Potency [1] | Potency [2] | Potency [3] | Potency [4] | Potency [5] | caspase-3 activation [6] -0.38% | outcome [7] | outcome [8] | outcome [9] | caspase-3 activation [10] 0.186% | outcome [11] | caspase-3 activation [12] -0.412% | caspase-3 activation [13] -2.74% | outcome [14] | outcome [15] | Potency [16] | Potency [18]

C=CCCC
inactive: Potency [1] | Potency [2] | Potency [3] | Potency [4] | Potency [5] | caspase-3 activation [6] -0.379% | outcome [7] | outcome [8] | outcome [9] | caspase-3 activation [10] -0.34% | caspase-3 activation [12] 1.14% | caspase-3 activation [13] -1.75% | outcome [14] | outcome [15] | Potency [16] | Potency [17] | Potency [18]

CC(C)(C)c1ccc(OCC2CO2)cc1 (stereo unspecified)
inactive: Potency [1] | Potency [2] | Potency [3] | Potency [4] | Potency [5] | caspase-3 activation [6] 15.6% | outcome [7] | outcome [8] | outcome [19] | outcome [11] | caspase-3 activation [12] 0.475% | caspase-3 activation [13] -2.1% | outcome [14] | outcome [15] | Potency [16] | Potency [17] | Potency [18]

NC(=O)/N=N/C(N)=O
inactive: Potency [1] | Potency [2] | Potency [3] | Potency [4] | Potency [5] | caspase-3 activation [6] -2.04% | outcome [7] | outcome [8] | outcome [9] | caspase-3 activation [12] 1.22% | caspase-3 activation [13] -1.75% | outcome [14] | outcome [15] | Potency [16] | outcome [20] | Potency [18]

C=C(C)C1CC=C(C)C(OC(C)=O)C1 (stereo unspecified)
inactive: Potency [1] | Potency [2] | Potency [3] | Potency [4] | Potency [5] | caspase-3 activation [6] 0.979% | outcome [7] | outcome [8] | outcome [9] | caspase-3 activation [10] -0.114% | outcome [11] | caspase-3 activation [12] 2.65% | caspase-3 activation [13] 1.35% | outcome [14] | outcome [15] | Potency [16] | Potency [17] | Potency [18]

Cc1cccc2ccccc12
inactive: Potency [1] | Potency [2] | Potency [3] | Potency [4] | Potency [5] | caspase-3 activation [6] -1.75% | outcome [7] | outcome [8] | outcome [19] | caspase-3 activation [10] 0.763% | outcome [11] | caspase-3 activation [12] 0.93% | caspase-3 activation [13] 0.828% | outcome [14] | outcome [15] | Potency [16] | Potency [18]

C=C(C)OC(C)=O
inactive: Potency [1] | Potency [2] | Potency [3] | Potency [4] | Potency [5] | caspase-3 activation [6] -0.77% | outcome [7] | outcome [8] | outcome [19] | outcome [11] | caspase-3 activation [12] 2.67% | caspase-3 activation [13] -0.975% | outcome [14] | outcome [15] | Potency [16] | Potency [17] | Potency [18]

Cc1cccc2sc(N)nc12
inactive: Potency [1] | Potency [2] | Potency [3] | Potency [4] | Potency [5] | caspase-3 activation [6] -0.319% | outcome [8] | outcome [19] | outcome [9] | caspase-3 activation [10] -0.691% | outcome [11] | caspase-3 activation [12] -0.522% | caspase-3 activation [13] 1.8% | outcome [14] | outcome [15] | Potency [16] | Potency [17] | Potency [18]

O=Cc1c(Cl)cccc1Cl
inactive: Potency [1] | Potency [2] | Potency [3] | Potency [4] | Potency [5] | caspase-3 activation [6] 3.49% | outcome [8] | outcome [19] | outcome [9] | caspase-3 activation [10] -0.583% | outcome [11] | caspase-3 activation [12] 5.93% | caspase-3 activation [13] 1.92% | outcome [14] | outcome [15] | Potency [16] | Potency [17] | Potency [18]

O=Cc1ccc(Cl)cc1
inactive: Potency [1] | Potency [2] | Potency [3] | Potency [4] | Potency [5] | caspase-3 activation [6] -1.13% | outcome [7] | outcome [8] | outcome [9] | caspase-3 activation [10] 0.65% | outcome [11] | caspase-3 activation [12] 0.113% | caspase-3 activation [13] 2% | outcome [14] | outcome [15] | Potency [16] | Potency [17] | Potency [18]
